According to the OligoGym collection:

target: MON2; assay: pooled miR-30 sensor sort-seq; sequence = guide strand; details: shRNA
Also: reference of the scale not given here.

| Sequence | sensor-assay potency score (higher = more potent) |
| --- | --- |
| TAGTCGAAAACAAAGAACGATT | -1.16 |
| TAGAAAATCTGTCACAACCAAC | -1.49 |
| TTGAATAGAGAGATTATCTGGA | 0.727 |
| TACAATATCACGAAAAACCTTG | -0.21 |
| TAAACTAATATTGAGTTCTTGG | -0.234 |

target: MOV10; assay: as above; details: shRNA

| Sequence | sensor-assay potency score (higher = more potent) |
| --- | --- |
| TTCAGGTAGGAAGTCACTGTGG | -0.627 |
| TTTCTTTACAGAACTCCAGGAA | -0.0759 |
| TTGAAGGTAAAGTTCACCTTGA | 0.564 |
| TTAATTGCCTCCACTAACGTGA | 0.283 |
| TTGTACAGGGAGTTGTAGGTGA | 0.0022 |
| TTGATCTCTGCGATCTCCTTAG | -0.607 |
| TTCTTCTACTGAACCCACCTTC | -0.0526 |
| TTGAGTTTCACATCTGAGGGCA | 0.674 |
| TAACGTGACAGTCTTGCCGGTG | -0.472 |
| TTCACCTTGAAGGTCAGCCCAT | -0.593 |
| TATTCCTGCAGCTTCTTCTTGG | 0.321 |
| AAGCTGATCTTGAAGTCGCGGT | 0.0595 |

target: MPDU1; assay: as above; details: shRNA

| Sequence | sensor-assay potency score (higher = more potent) |
| --- | --- |
| TTTCTAAGGATCTGGATCCATC | -1.09 |
| TAGTGCATGACCAGGAAGCAGA | -0.943 |
| TTTCACAGTCTGTCCTCTGTAG | 0.208 |
| TGAATGGAAGTGAAGATTCGGG | -0.586 |
| TCCTCTGTAGTGCATGACCAGG | -1.87 |
| TTACACAGCTGGAAATTGCTGC | 0.224 |
| TTGGTCGTAGCATTTCTCAGGT | 0.125 |
| TAAAAGAATCGGCACGAGCAGC | -0.833 |
| TAATAGTACATGTACAGGGCTT | -0.0728 |
| TTTCTCAGGTAAAAGAATCGGC | 0.459 |
| TTCCACTAAAAGAAAACCCTGG | 0.439 |
| ATGCTGTAGACCATGGTCCCAG | -1.15 |

target: MPG; assay: as above; details: shRNA

| Sequence | sensor-assay potency score (higher = more potent) |
| --- | --- |
| TCTAGCTGGTCGCTGCTTCTTT | -0.646 |
| TAGCTGGTCGCTGCTTCTTTTG | -2.15 |
| TCTGTCGACCACACTGACCCAG | -0.682 |
| TGGTCGAAGAACTCCAACCCCA | -1.62 |
| TAAATGATGTACACGTACAGGG | -0.261 |
| AAGAACTCCAACCCCAGTCGGG | -0.896 |
| TCGACCACACTGACCCAGGGGC | -0.746 |
| TTCTTTTGCCCCATCCGTCGGC | -0.549 |
| TCATGCAGAAGTACATGCCGTA | 0.083 |
| TTCATGCAGAAGTACATGCCGT | -0.872 |
| TACAGCTTCATCCTGTGCCAGG | -1.03 |
